Screens from PubChem.
Compounds with a hit are over-represented: about 19% of the library has one in this group of screens.
DT40 TDP1 no CPT – qHTS for Inhibitors of human tyrosyl-DNA phosphodiesterase 1 (TDP1): qHTS in cells in absence of CPT | Potency, µM (highest dose often 46.2 µM), for inactives: at the highest dose activity change, negative = growth inhibition, most hits filed as inhibitors | actives 15% (n = 420,000) | AID 686978, 2013 | DT40 Tdp1-/- hTDP1 cells, no CPT, ATP luminescence, 48 h; further: nearly all actives have a fitted effect of over 55% in size
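Chicken DT40 Tdp1-/- cells complemented with human TDP1, screened without camptothecin (DMSO vehicle only), 400 cells/well. Compounds pin-transferred, cells incubated at 37 °C for at least 48 hr. Growth read as ATP-dependent luminescence (CellTiter-Glo, 30 min at RT).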
VP16 counter – Gal4-VP16 reporter inhibition counter-screen; Drosophila S2 Gal4-VP16 UAS-luciferase, luminescence, 20 h; Potency, µM (titrated, usually from 53.6 µM), for inactives: top-dose activity, negative = inhibition, actives largely listed as inhibitors; actives 3.5% (n = 310,000);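 further: Gal4-VP16 expression switched on by copper sulfate through the metallothionein promoter; nearly all actives have a fitted effect of over 50% in size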
DT40 TDP1 CPT – DT40-hTDP1 cell growth loss with CPT. chicken DT40 Tdp1-/-;hTDP1 cells + 20 nM CPT, ATP luminescence, 48 h. Potency, µM (doses to about 46.2 µM), without a hit: top-dose activity change, negative = growth inhibition, usual class: inhibitors. actives 12% (n = 420,000); further: nearly all actives have a fitted effect of over 55% in size
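Cell growth measured by CellTiter-Glo luminescence after a minimum 48 h, 37 C compound exposure with 20 nM CPT in Tdp1-knockout DT40 cells stably expressing hTDP1, seeded 400/well; qHTS titration format.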
TDP1 block – blocks human tyrosyl-DNA phosphodiesterase 1; Q9NUW8; recombinant TDP1, AlphaScreen DNA substrate cleavage; Potency, µM (series often up to 130 µM), inactives show at the top dose activity change, negative = inhibition, hits mostly inhibitors; actives 0.28% (n = 350,000); further: nearly all actives have a fitted effect of over 40% in size
Target sequence (Q9NUW8 whole entry, looked up): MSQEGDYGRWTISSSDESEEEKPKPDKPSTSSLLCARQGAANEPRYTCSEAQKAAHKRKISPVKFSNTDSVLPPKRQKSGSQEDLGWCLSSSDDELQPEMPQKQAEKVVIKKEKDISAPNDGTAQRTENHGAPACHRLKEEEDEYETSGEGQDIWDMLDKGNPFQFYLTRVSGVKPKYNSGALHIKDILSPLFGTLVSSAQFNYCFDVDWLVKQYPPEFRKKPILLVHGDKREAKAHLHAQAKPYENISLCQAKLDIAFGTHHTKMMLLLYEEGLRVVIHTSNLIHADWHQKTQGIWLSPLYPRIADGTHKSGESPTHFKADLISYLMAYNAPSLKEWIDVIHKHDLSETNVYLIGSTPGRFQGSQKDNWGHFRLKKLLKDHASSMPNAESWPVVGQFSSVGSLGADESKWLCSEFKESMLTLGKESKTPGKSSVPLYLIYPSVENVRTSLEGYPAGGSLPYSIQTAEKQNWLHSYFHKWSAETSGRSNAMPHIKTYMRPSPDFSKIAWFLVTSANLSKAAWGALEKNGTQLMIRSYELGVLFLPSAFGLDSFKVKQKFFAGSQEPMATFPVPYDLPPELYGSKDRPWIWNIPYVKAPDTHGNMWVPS
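Signal: AlphaScreen proximity between streptavidin donor and anti-FITC acceptor beads on intact substrate. Reaction: Tdp1 1 nM, substrate 15 nM final, 5 min RT after 15 min compound preincubation.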
RORgamma inh – ROR gamma (mouse) transcription inhibition; actives 5.4% (n = 310,000); Potency, µM (top dose mostly 53.6 µM), without a hit: at the highest dose activity change, negative = inhibition, actives largely listed as inhibitors; Drosophila S2 Gal4-RORgamma UAS-luciferase reporter, 20 h; P51450; further: nearly all actives have a fitted effect of over 60% in size
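A Gal4/UAS one-hybrid system in insect cells: metallothionein-promoter Gal4–ROR gamma fusion plus Photinus luciferase reporter. Copper sulfate 700 uM final, 20 hr ambient incubation, luminescent detection after 10 min with reagent.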
Active calls of the source: *; ? = inconclusive; . = no result given. The call rests on the fitted dose curve; in most records, active means well fitted curve in the direction sought with a large enough effect; inconclusive means small, poorly fitted or top-dose-only effect, or another doubt; inactive means no such curve, though single readings can be large; an effect the other way counts as inactive or inconclusive. On the % scale 0 is the no-effect control and ±100 the full control effect; potency means the concentration at half of the fitted maximal effect.

SMILES	DT40 TDP1 no CPT	VP16 counter	DT40 TDP1 CPT	TDP1 block	RORgamma inh
CCc1ccc(-c2cc(C)no2)cc1S(=O)(=O)N1CCN(C(=O)c2ccco2)CC1	21µM*	-4%	0%	5%	8%
CCc1cccc(C)c1Nc1nn2c(=O)c3ccccc3nc2s1	23µM*	.	12µM*	.	.
CCCn1c(N)c(C(=O)CSc2nc3ncc(Cl)cc3[nH]2)c(=O)n(C)c1=O	21%	.	-21%	28µM*	.
CCOC(Cn1cc([N+](=O)[O-])c(=O)[nH]c1=O)OCC	-9%	.	-17%	.	.
Cc1nc(-c2ccc(C)c(N3CCN(C(=O)Nc4ccc(Br)cc4)CC3)c2)no1	21µM*	.	?	3%	.
COc1ccc(CCNC2=C(Cl)C(=O)N(CCc3ccccc3)C2=O)cc1OC	21µM*	0%	?	1%	?
O=C(O)/C(=C/c1ccco1)NC(=O)c1ccc(Br)o1	2%	6%	16%	.	-17%
CCC1=NN(C(=O)COc2ccccc2)C(O)(c2ccc(Br)cc2)C1 (configuration not stated)	21µM*	-12%	?	0%	-12%
O=C1CN(C(=O)c2ccc(Cl)c(S(=O)(=O)N3CCc4ccccc43)c2)c2ccccc2N1	21µM*	3%	16µM*	.	28%
CC(Nc1nc(N2CCCCC2)nc2ccccc12)c1ccccc1 (configuration not stated)	23µM*	-26%	?	-1%	?
O=C(Nc1ccccc1)NC1(C(=O)N2CCC(O)CC2)CCCCC1	-7%	3%	2%	8%	-9%
CCCCC(NC(=O)c1ccc(Cl)cc1)C(=O)O (configuration not stated)	12%	3%	-2%	-2%	1%
O=C(Nc1ccccc1)C1Cc2c(-c3cccc(F)c3)ccnc2O1 (configuration not stated)	?	.	21µM*	.	.
C[C@@H](CN1C2=NC[C@H](C)N2C[C@H]1Cc1ccc(O)cc1)NC(=O)CCC1CCCCC1	13µM*	-8%	12µM*	-1%	8%
CCCOc1cccc(C(=O)Nc2cccc3ncccc23)c1	-16%	-5%	1%	1%	14%
C=C(C)C(=O)OCCCCCC	.	0%	.	6%	-33%
O=C(/C=C/c1ccco1)Nc1ccc(Cl)c(S(=O)(=O)N2CCOCC2)c1	?	-86%	?	8%	-4%
COc1cccc(/C=C/c2onc(C)c2S(=O)(=O)N2CCC(C(=O)NC3CCCCCC3)CC2)c1	6%	-4%	-13%	0%	11%
Cc1cc(NC(=O)N2CC=C(c3c[nH]c4ccccc34)CC2)ccc1Br	?	.	?	8%	.
CCOC(=O)c1cc(-c2ccc(/C=C3/C(=O)N(c4ccc(C(=O)O)cc4)N=C3C)o2)ccc1Cl	15µM*	13%	?	.	?
Cc1ccc(N(CC(=O)N2CCc3ccccc3C2)S(C)(=O)=O)cc1	?	2%	-38%	6%	5%
NC(=O)c1ccc2c(=O)n3c(-c4cccs4)csc3nc2c1	-14%	6%	-23%	0%	6%
CCC1C(=O)n2nc(-c3ccccc3)cc2N=C1C (configuration not stated)	10µM*	-19%	8.2µM*	-1%	-6%
O=c1[nH]cc([N+](=O)[O-])cc1Br	?	-11%	21µM*	0%	-19%
O=C(Nc1cccc2ccccc12)N1CC=CCC1	-13%	0%	?	2%	0%
SMILES	DT40 TDP1 no CPT	VP16 counter	DT40 TDP1 CPT	TDP1 block	RORgamma inh
CCOC(=O)c1ccc(Nc2nc3nonc3nc2Nc2cccc(C)c2C)cc1	2.1µM*	.	2.6µM*	9%	.
CC[C@@H]1C/C=C\Cc2ccccc2[C@H](C(=O)C[C@@H](O)CC(C)=O)OC1=O	?	.	13µM*	0%	.
CC(C)C[C@H](NC(=O)c1nc[nH]c1C(=O)NCc1ccc(CNC(=O)OC(C)(C)C)cc1)C(=O)OCc1ccccc1	21µM*	?	?	.	11µM*
Cc1ccc(-c2nnc3c4ccccc4c(C)nn23)cc1S(=O)(=O)N1CCN(C)CC1	-28%	.	?	.	.
O=C(CCN1C(=O)/C(=C\c2ccccc2F)SC1=S)N1CCOCC1	0.73µM*	.	?	.	.
O=C(COc1ccccc1Cl)Nc1ccc2oc(-c3ccccc3F)nc2c1	-26%	.	?	2%	.
CC1(C)C(=O)N(CC(=O)Nc2ccc(Cl)cc2)c2ccccc21	-3%	.	-5%	10%	.
Cc1cc(C(=O)OCC(=O)Nc2cc(C)on2)c2ccccc2n1	-11%	1%	-9%	7%	0%
COc1cc2cc(CN(CCN3CCCC3)C(=O)Nc3ccc(F)cc3)c(=O)[nH]c2cc1OC	?	-8%	?	1%	-4%
Cc1onc(-c2ccccc2)c1C(=O)N1CCN(c2ncccc2C(F)(F)F)CC1	?	-8%	23µM*	2%	3%
Cc1cccc(Cc2c(C)nc3nc(SCC(=O)NCc4ccc(F)cc4)nn3c2C)c1	23µM*	.	16µM*	6%	.
CCOC(=O)c1c(CSc2ccc(CC)cc2)oc2ccc(O)c(CN(C)C)c12	7.3µM*	?	8.2µM*	.	?
COCCNC(=O)c1sc(=O)n(Cc2ccc(SC)cc2)c1C	?	.	-20%	.	.
O=C(NC1CS(=O)(=O)CC1NCc1ccco1)c1ccccc1 (configuration not stated)	-2%	3%	-3%	2%	-3%
CCOc1ccc(NC(=O)CCc2nc3cccnc3n2Cc2ccc(OC)cc2)cc1	?	.	-2%	2%	.
